# Target: GST-Hu-p50 (Homo sapiens, UniProt P19838 7-356)
# Experiment: protein-binding microarray (PBM); PBM: ~300 nM protein, 6 mM HEPES pH 7.8, 80 mM KCl, 0.5 mM EDTA, 0.5 mM EGTA, 6% glycerol, 35 ng/ul poly-dIdC, 1% milk, 1 h, room temperature; Ap Aiptasia and Nv Nematostella (sea anemones) / Co Capsaspora / Aq Amphimedon (sponge) / Dm Drosophila / Hu human; RHD is the Rel homology domain; high values mean tight binding
# Details: dsDNA, one strand shown
# Chain of GST-Hu-p50 (P19838 7-356): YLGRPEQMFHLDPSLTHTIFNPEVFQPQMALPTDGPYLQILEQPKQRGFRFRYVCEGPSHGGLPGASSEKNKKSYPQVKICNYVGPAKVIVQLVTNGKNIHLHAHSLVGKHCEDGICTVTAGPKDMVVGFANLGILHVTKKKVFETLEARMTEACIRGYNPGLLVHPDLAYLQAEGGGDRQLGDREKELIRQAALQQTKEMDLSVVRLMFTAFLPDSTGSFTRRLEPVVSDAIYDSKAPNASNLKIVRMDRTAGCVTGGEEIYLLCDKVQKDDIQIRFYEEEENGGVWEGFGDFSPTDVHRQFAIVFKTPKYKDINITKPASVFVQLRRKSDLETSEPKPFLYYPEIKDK
row,Sequence,binding signal
1,CCGATTAACATCAGGGGATGACCTGATGTTAATCGGGTCTTGATTCGCTTGACGCTGCTG,3.42 z-score
2,CCGATTAACATCAATTTACCCACTGATGTTAATCGGGTCTTGATTCGCTTGACGCTGCTG,2.06 z-score
3,CCGATTAACATCACGGGAAACCCTGATGTTAATCGGGTCTTGATTCGCTTGACGCTGCTG,2.62 z-score
4,CCGATTAACATCAGGCAAGTCCCTGATGTTAATCGGGTCTTGATTCGCTTGACGCTGCTG,3.44 z-score
5,CCGATTAACATCAGGGGGTAGAATGATGTTAATCGGGTCTTGATTCGCTTGACGCTGCTG,3.9 z-score
6,CCGATTAACATCAGGGGAGAATATGATGTTAATCGGGTCTTGATTCGCTTGACGCTGCTG,4.46 z-score
7,CCGATTAACATCAGGGGGCATTATGATGTTAATCGGGTCTTGATTCGCTTGACGCTGCTG,4.09 z-score
8,CCGATTAACATCAGGAGAATCCCTGATGTTAATCGGGTCTTGATTCGCTTGACGCTGCTG,1.64 z-score
9,CCGATTAACATCACTACTTTCCCTGATGTTAATCGGGTCTTGATTCGCTTGACGCTGCTG,3.06 z-score
10,CCGATTAACATCAGGGAACTACCTGATGTTAATCGGGTCTTGATTCGCTTGACGCTGCTG,3.92 z-score
11,CCGATTAACATCAGAGAAACCCCTGATGTTAATCGGGTCTTGATTCGCTTGACGCTGCTG,5.09 z-score
12,CCGATTAACATCAATTCCCAAGGTGATGTTAATCGGGTCTTGATTCGCTTGACGCTGCTG,2.13 z-score
13,CCGATTAACATCAGGGGGTATACTGATGTTAATCGGGTCTTGATTCGCTTGACGCTGCTG,3.99 z-score
14,CCGATTAACATCAATATAGTCCCTGATGTTAATCGGGTCTTGATTCGCTTGACGCTGCTG,3.8 z-score
15,CCGATTAACATCAGTACGGGAAATGATGTTAATCGGGTCTTGATTCGCTTGACGCTGCTG,1.94 z-score
16,CCGATTAACATCAGAAATCCCGCTGATGTTAATCGGGTCTTGATTCGCTTGACGCTGCTG,2.45 z-score
17,CCGATTAACATCACGGAGTCCCCTGATGTTAATCGGGTCTTGATTCGCTTGACGCTGCTG,5.13 z-score
18,CCGATTAACATCACGGTACTTCCTGATGTTAATCGGGTCTTGATTCGCTTGACGCTGCTG,2.86 z-score
19,CCGATTAACATCAGGAAGTTCCCTGATGTTAATCGGGTCTTGATTCGCTTGACGCTGCTG,3.79 z-score
20,CCGATTAACATCAGGGAAAACACTGATGTTAATCGGGTCTTGATTCGCTTGACGCTGCTG,4.24 z-score

row,Sequence,binding signal
1,CCGATTAACATCATCCGGGAAAATGATGTTAATCGGGTCTTGATTCGCTTGACGCTGCTG,2.14 z-score
2,CCGATTAACATCATAGTCCCATGTGATGTTAATCGGGTCTTGATTCGCTTGACGCTGCTG,1.34 z-score
3,CCGATTAACATCAGGCCTCCCCCTGATGTTAATCGGGTCTTGATTCGCTTGACGCTGCTG,4.37 z-score
4,CCGATTAACATCACGGATTTCCCTGATGTTAATCGGGTCTTGATTCGCTTGACGCTGCTG,3.76 z-score
5,CCGATTAACATCAGAAATCCCACTGATGTTAATCGGGTCTTGATTCGCTTGACGCTGCTG,2.66 z-score
6,CCGATTAACATCACAATACCCCCTGATGTTAATCGGGTCTTGATTCGCTTGACGCTGCTG,4.87 z-score
7,CCGATTAACATCAGAAAATGCCCTGATGTTAATCGGGTCTTGATTCGCTTGACGCTGCTG,2.79 z-score
8,CCGATTAACATCAGGCGTCCCCCTGATGTTAATCGGGTCTTGATTCGCTTGACGCTGCTG,4.92 z-score
9,CCGATTAACATCAGGGGTATAACTGATGTTAATCGGGTCTTGATTCGCTTGACGCTGCTG,1.68 z-score
10,CCGATTAACATCAGGTAATTTACTGATGTTAATCGGGTCTTGATTCGCTTGACGCTGCTG,2.79 z-score
11,CCGATTAACATCAGGGGAGTTAATGATGTTAATCGGGTCTTGATTCGCTTGACGCTGCTG,3.74 z-score
12,CCGATTAACATCACCCACTTCCCTGATGTTAATCGGGTCTTGATTCGCTTGACGCTGCTG,1.86 z-score
13,CCGATTAACATCAGGAACGCCCCTGATGTTAATCGGGTCTTGATTCGCTTGACGCTGCTG,3 z-score
14,CCGATTAACATCACCCATGGGAATGATGTTAATCGGGTCTTGATTCGCTTGACGCTGCTG,1.43 z-score
15,CCGATTAACATCAAAACAACCCCTGATGTTAATCGGGTCTTGATTCGCTTGACGCTGCTG,3.88 z-score
16,CCGATTAACATCAGGGGCGCCCCTGATGTTAATCGGGTCTTGATTCGCTTGACGCTGCTG,4.9 z-score
17,CCGATTAACATCACGGGGGGTAATGATGTTAATCGGGTCTTGATTCGCTTGACGCTGCTG,2.48 z-score
18,CCGATTAACATCAGGGACAGCCCTGATGTTAATCGGGTCTTGATTCGCTTGACGCTGCTG,3.54 z-score
19,CCGATTAACATCAGGGGACACCCTGATGTTAATCGGGTCTTGATTCGCTTGACGCTGCTG,3.82 z-score
